Drawing on PubChem BioAssay, this text covers composite z-score and z-score for 16 compounds.

The test system of assay [1] is XIP peptide (Xip251-270) binding. Briefly: XIP fragment 251-270 binding compounds – biochemical, small-molecule microarray, fluorescence 635/667 nm, 0.1 µg/mL protein, primary screen (AID 1182). Conditions: fluorescent protein binding, 635 nm, higher = more signal, called active from +8 up or from −8 down.
In assay [2] the test system is XIP peptide (Xip251-270). Briefly: compounds binding XIP fragment 251-270 – biochemical, small-molecule microarray, fluorescence 635/667 nm, 0.5 µg/mL protein, primary screen (AID 1183). Conditions: fluorescence 635 nm, higher = more signal.
Assay [3] in a line: blood-stage malaria parasite viability loss – strain 3D7, DAPI fluorescence, 100 nL, primary screen (AID 1184).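 Note: parasites grown inside human red blood cells in medium with human serum.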 Conditions: P. falciparum 3D7 growth, 3 d, higher = more signal.
The target in assay [4] is Homeobox protein Hox-A13 (Mus musculus) (UniProt Q62424). Briefly: disruptors of Hoxa13 oligonucleotide interaction – biochemical, fluorescence polarization, labeled oligonucleotide, primary screen (AID 1185). Conditions: Hoxa13:DNA binding, 15 min, higher = more signal, called active from +8 up or from −8 down.
Sequence of Homeobox protein Hox-A13 (Mus musculus) (Q62424 whole entry, looked up): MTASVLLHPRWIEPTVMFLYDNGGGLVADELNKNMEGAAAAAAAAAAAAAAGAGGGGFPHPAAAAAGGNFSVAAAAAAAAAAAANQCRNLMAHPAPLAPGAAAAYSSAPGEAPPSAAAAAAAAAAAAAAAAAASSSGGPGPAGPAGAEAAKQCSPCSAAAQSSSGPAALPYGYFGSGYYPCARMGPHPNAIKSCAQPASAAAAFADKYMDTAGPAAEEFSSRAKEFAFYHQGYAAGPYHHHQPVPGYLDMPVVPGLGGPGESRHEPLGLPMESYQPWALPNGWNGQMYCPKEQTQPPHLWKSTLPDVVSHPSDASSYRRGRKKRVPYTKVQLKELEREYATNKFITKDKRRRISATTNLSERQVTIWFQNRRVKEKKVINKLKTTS
Assay [5] can be described thus: blockers of DNA damage checkpoint Chk1 activation – imaging, HeLa, hydroxyurea, phospho-Chk1 antibody, percent positive cells, primary screen (AID 1186). Conditions: hydroxyurea-induced phospho-Chk1 immunofluorescence imaging, higher = more signal.
Assay [6] is described as follows: blockers of DNA damage checkpoint Chk1 activation – imaging, HeLa, hydroxyurea, phospho-Chk1 nuclear intensity, primary screen (AID 1187). Conditions: hydroxyurea-induced phospho-Chk1 immunofluorescence imaging, higher = more signal.

Calls of active or inactive are those of the source. Unless noted, the rule behind the calls is not given here.

Consider `COCCOC(=O)N1C(=O)[C@@]2(c3cc(C#CC4(O)CCCCCC4)ccc31)[C@H](C(N)=O)[C@H]1C(=O)O[C@H](c3ccccc3)[C@H](c3ccccc3)N1[C@@H]2c1ccc(O)cc1`, for which the composite z-score in assay [1] is 0.722 (inactive); in assay [2] it was 0.503. Besides, the z-score was 0.997 in assay [3], -2.76 (inactive) in assay [4], -0.102 (inactive) in assay [5] and 0.245 (inactive) in assay [6].
Consider `Cc1ccc(S[C@]2(C(=O)NCCN3CCOCC3)CC(=O)N(Cc3ccccc3C(F)(F)F)[C@@H]2c2ccc(CO)cc2I)cc1`, for which the composite z-score in assay [1] is 0.109 (inactive); in assay [2], 0.895. Moreover, the z-score in assay [3] was -0.701; in assay [4], -3.32 (inactive); in assay [5], 0.354 (inactive); in assay [6] it was 0.873 (inactive).
Turning to `CC(=O)N1Cc2ccccc2C[C@]2(N=C(c3ccc(OCCCO)cc3)O[C@@H]2c2ccccc2)C1=O`, the composite z-score was 1.84 (inactive) in assay [1] and 0.836 in assay [2]. Also, the z-score in assay [3] is -1.42; in assay [4] it was -4.24 (inactive); in assay [5], -0.151 (inactive); in assay [6], -0.0442 (inactive).
Turning to `CN(C)CCCCNC(=O)[C@H]1C[C@H]2C(=O)N3CCC[C@H]3C(=O)N2[C@H]1c1ccc(O)cc1`, the composite z-score is -0.301 (inactive) in assay [1] and 0.538 in assay [2]. Moreover, the z-score was -1.25 in assay [3], -0.12 (inactive) in assay [4], 0.331 (inactive) in assay [5] and 0.513 (inactive) in assay [6].
In the case of `CN1C(=O)C2C=CC(C(O)Cc3ccccc3)N(N(c3ccccc3)c3ccccc3)C2C1=O` (stereo unspecified), the composite z-score was -0.072 (inactive) in assay [1] and 0.645 in assay [2]. Also, the z-score in assay [3] is -0.077; in assay [4] it was -2.48 (inactive); in assay [5] it was 0.077 (inactive); in assay [6], -0.0628 (inactive).
For `CCOc1cc(C(O)C2C=CC3C(=O)N(C)C(=O)C3N2N2CCCCC2)ccc1O` (stereo unspecified), the results for the composite z-score in assay [1] and in assay [2] were 0.169 (inactive) and 0.333, respectively. For the same compound, the z-score in assay [3] was -0.144; in assay [4], -5.25 (inactive); in assay [5] it was -0.595 (inactive); in assay [6], -0.839 (inactive).
For `O=C1C[C@@](C(=O)NCC(F)(F)F)(c2ccc([N+](=O)[O-])cc2)[C@@H](c2ccc(CO)cc2)N1C1CCCCC1`, the composite z-score is 0.925 (inactive) in assay [1] and 0.871 in assay [2]. The z-score was 0.0369 in assay [3], -4.46 (inactive) in assay [4], -0.0554 (inactive) in assay [5] and -0.32 (inactive) in assay [6].
Consider `COC(=O)[C@@]1(Cc2ccccc2)[C@H]2c3cc(C(=O)N4CCCC4)n(C[C@H](O)CO)c3C[C@H]2CN1C(=O)c1ccccc1`, for which the values for the composite z-score in assay [1] and in assay [2] were 0.484 (inactive) and -0.487, respectively. Moreover, the z-score in assay [3] is -1.02; in assay [4] it was -5.19 (inactive); in assay [5], 0.905 (inactive); in assay [6], 0.777 (inactive).
As to `CC(C)N1C(=O)[C@@]2(c3ccc([N+](=O)[O-])cc3)CC(=O)N(C3CCCCC3)[C@@H]2c2ccc(CO)cc21`, the composite z-score in assay [1] was 0.888 (inactive); in assay [2], 0.287. For the same compound, the z-score was 0.501 in assay [3], 0.0267 (inactive) in assay [4], -0.135 (inactive) in assay [5] and -0.141 (inactive) in assay [6].
`C=C(C(=O)CC[C@H](OC(=O)c1cccnc1)c1ccc(CO)o1)C(C)C`: the composite z-score in assay [1] was 1.43 (inactive); in assay [2], 0.62. The z-score in assay [3] is 0.566; in assay [4], -5.25 (inactive); in assay [5] it was 0.286 (inactive); in assay [6] it was -0.0632 (inactive).
In the case of `C=CCN1C(=O)[C@]2(CC=C)N=C(c3ccc(OCCCO)cc3)O[C@@H]2c2ccccc21`, the values for the composite z-score in assay [1] and in assay [2] were 0.935 (inactive) and 0.707, respectively. For the same compound, the z-score is -1.96 in assay [3], -0.0163 (inactive) in assay [4], -0.0194 (inactive) in assay [5] and 0.169 (inactive) in assay [6].
With `COCCOC(=O)N1C(=O)[C@@]2(c3cc(C#CCC(C(=O)OC)C(=O)OC)ccc31)[C@H](c1ccc(OCCO)cc1)N1[C@H](c3ccccc3)[C@H](c3ccccc3)OC(=O)[C@H]1[C@@H]2C(=O)N1CCN(c2ncccn2)CC1`, the composite z-score in assay [1] was 1.42 (inactive); in assay [2], 0.824. Also, the z-score in assay [3] is -2.25; in assay [4] it was 2.08 (inactive); in assay [5], -0.163 (inactive); in assay [6], -0.0755 (inactive).
Turning to `C=CCNC(=O)[C@@H]1[C@H]2C(=O)O[C@H](c3ccccc3)[C@H](c3ccccc3)N2[C@H](c2ccc(OCCO)cc2)[C@@]12C(=O)N(C(=O)OCCOC)c1ccc(C#CC3=CCCCC3)cc12`, the composite z-score in assay [1] was 0.0094 (inactive); in assay [2], 0.659. The z-score in assay [3] is -2.19; in assay [4], 0.713 (inactive); in assay [5] it was 0.201 (inactive); in assay [6] it was 0.474 (inactive).
On to `CCOC(=O)C1=CC[C@@H](c2cc(Cl)ccc2Cl)N(S(=O)(=O)c2ccc(C)cc2)[C@H]1c1ccc(OC)cc1`, for which the composite z-score in assay [1] was -0.244 (inactive); in assay [2], -0.837. For the same compound, the z-score in assay [3] was -1.41; in assay [4], -1.08 (inactive); in assay [5], -0.256 (inactive); in assay [6], -0.611 (inactive).
For `COc1ccc(C#Cc2ccc3c(c2)[C@]2(C(=O)N3)[C@H](C(=O)N3CCc4cc(OC)c(OC)cc4C3)[C@H]3C(=O)O[C@H](c4ccccc4)[C@H](c4ccccc4)N3[C@@H]2c2ccc(O)cc2)cc1`, the composite z-score in assay [1] is 0.786 (inactive); in assay [2] it was 0.578. For the same compound, the z-score in assay [3] was -1.48; in assay [4], -1.05 (inactive); in assay [5], -0.24 (inactive); in assay [6], -0.218 (inactive).
For the compound `CC(C)C(CO)N1C(=O)[C@]2(C)C3C(=O)OCCC/C=C\[C@H]3OC23C=CCN(c2ccc(Cl)cc2)C(=O)[C@@H]13` (stereo partly specified), the composite z-score in assay [1] was 0.172 (inactive); in assay [2], 0.146. Also, the z-score in assay [3] is 0.775; in assay [4], -6.76 (inactive); in assay [5], -0.199 (inactive); in assay [6] it was -0.181 (inactive).
